The list is not random: actives were taken first. Their share in the collection is about 17%.
ClpP mod – qHTS Assay for Activators of ClpP; purified B. subtilis ClpP, FRET peptide cleavage, 20 min; ATP-dependent Clp protease proteolytic subunit (Bacillus subtilis (strain 168)), P80244; Potency, µM (titrated, usually from 57.5 µM); AID 651965, 2013; actives 1.9% (n = 340,000); active = well fitted falling curve with a large enough effect; inconclusive = small, poorly fitted or top-dose-only effect; inactive = no such curve, though single readings can be large or run the other way; note: the source files actives as falling curves though it sought activators and does not explain the sign; nearly all actives have a fitted effect of over 65% in size
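Buffer: 100 mM Tris/HCl pH8, 100 mM KCl, 0.05% low protease BSA, 2.5% glycerol, 0.01% Tween-20. ClpP 10 microg/mL final; 20 min RT; delta FRET normalized to ADEP and DMSO controls.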
TDP1 block – inhibitors of human tyrosyl-DNA phosphodiesterase TDP1; recombinant TDP1, AlphaScreen DNA substrate cleavage; actives 0.28% (n = 350,000); Potency, µM (series often up to 130 µM), actives largely listed as inhibitors; Q9NUW8; note: nearly all actives have a fitted effect of over 40% in size
Target sequence (Q9NUW8 whole entry, looked up): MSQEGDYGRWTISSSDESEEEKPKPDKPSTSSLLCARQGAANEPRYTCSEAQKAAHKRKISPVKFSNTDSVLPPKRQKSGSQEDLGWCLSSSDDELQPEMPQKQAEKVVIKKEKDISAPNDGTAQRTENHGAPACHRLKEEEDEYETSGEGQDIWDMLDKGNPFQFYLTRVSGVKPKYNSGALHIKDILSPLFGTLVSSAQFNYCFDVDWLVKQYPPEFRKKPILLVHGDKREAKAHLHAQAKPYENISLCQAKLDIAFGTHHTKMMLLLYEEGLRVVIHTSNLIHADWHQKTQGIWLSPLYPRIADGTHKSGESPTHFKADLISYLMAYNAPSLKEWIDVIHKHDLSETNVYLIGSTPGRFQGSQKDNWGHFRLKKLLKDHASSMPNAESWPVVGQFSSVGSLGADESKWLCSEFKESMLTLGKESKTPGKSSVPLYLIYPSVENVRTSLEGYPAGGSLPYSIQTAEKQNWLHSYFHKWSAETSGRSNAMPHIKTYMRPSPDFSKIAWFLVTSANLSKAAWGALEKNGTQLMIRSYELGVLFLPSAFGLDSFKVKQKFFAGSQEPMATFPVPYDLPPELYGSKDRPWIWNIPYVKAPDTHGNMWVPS
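Tdp1 1 nM final; 15 min RT w/ cpd; substrate 15 nM, 5 min; beads 10 ug/ml, 10 min; AlphaScreen read. Neg ctrl: no enzyme.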
TDP1 cell CPT – DT40-hTDP1 cell growth loss with CPT; chicken DT40 Tdp1-/-;hTDP1 cells + 20 nM CPT, ATP luminescence, 48 h; Potency, µM (series often up to 46.2 µM), usual class: inhibitors; actives 12% (n = 420,000); note: nearly all actives have a fitted effect of over 55% in size
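Chicken DT40 Tdp1-/- cells complemented with human TDP1, 400 cells/well, exposed to compounds plus 20 nM camptothecin for at least 48 h at 37 C; viability read as ATP content by CellTiter-Glo luminescence.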
DT40 TDP1 no CPT – qHTS for Inhibitors of human tyrosyl-DNA phosphodiesterase 1 (TDP1): qHTS in cells in absence of CPT; DT40 Tdp1-/- hTDP1 cells, no CPT, ATP luminescence, 48 h; Potency, µM (titrated, usually from 46.2 µM), most hits filed as inhibitors; actives 15% (n = 420,000); AID 686978, 2013; note: nearly all actives have a fitted effect of over 55% in size
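No-CPT arm: Tdp1-/-;hTDP1 DT40 cells (400/well) plus compounds, incubated ≥48 hr at 37 °C. Readout CellTiter-Glo luminescence.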
Each line names hits and unclear results; the compound was inactive in the other large screens. Unless noted, calls come from the whole dose curve; as a rule, active = well fitted curve in the direction sought with a large enough effect; inconclusive = small, poorly fitted or top-dose-only effect, or another doubt; inactive = no such curve, though single readings can be large; an effect the other way counts as inactive or inconclusive.

CCC(=O)N1CCc2cc(Br)cc(S(=O)(=O)N3CCCC(C(=O)NC(C)(C)C)C3)c21 (stereo not given)	TDP1 cell CPT inconclusive, DT40 TDP1 no CPT inconclusive (no result: ClpP mod)
COc1cc2ccc(C(C)=NNC(N)=S)cc2cc1OC	TDP1 cell CPT inconclusive, DT40 TDP1 no CPT 15µM (no result: TDP1 block)
Clc1cccc(-c2nnc(-c3ccno3)o2)c1	none (no result: TDP1 block)
CCOC(=O)c1c(NC(=O)c2ccoc2C)sc(C(=O)N(C)C)c1C	DT40 TDP1 no CPT 23µM
O=S1(=O)C=CC(Sc2nc3ccccc3[nH]2)C1 (stereo not given)	TDP1 cell CPT 13µM, DT40 TDP1 no CPT 20.6µM
O=S1(=O)CCO[C@H]2Cc3ccccc3[C@H]2N1Cc1ccc(Cl)cc1	TDP1 cell CPT inconclusive, DT40 TDP1 no CPT inconclusive (no result: TDP1 block)
CCCCCOc1ccc(CN2CCOCC2)cc1Cl	none
Cc1cc(C(=O)CSc2nnnn2C)c(C)n1CCc1ccc(F)cc1	none
Cc1ccc(C)c(OCC(=O)Nc2cc(NC(=O)COc3cc(C)ccc3C)cc(C(=O)O)c2)c1	TDP1 block 50.1µM, DT40 TDP1 no CPT inconclusive
COc1cccc(C(NC(C)=O)c2nc(-c3ccccc3)cs2)c1 (stereo not given)	TDP1 cell CPT inconclusive, DT40 TDP1 no CPT inconclusive (no result: TDP1 block)
CCc1ccc(CNC(=O)CCc2c(C)nn(-c3ccc(N4CCCC4)nn3)c2C)cc1	TDP1 cell CPT inconclusive, DT40 TDP1 no CPT inconclusive
COCCCNc1ccn2nc(-c3ccc(OCCN4CCOCC4)cc3)cc2n1	TDP1 cell CPT inconclusive, DT40 TDP1 no CPT 12µM (no result: TDP1 block)
CCc1nc2c(OCc3cccc(OC)c3)cccn2c1N(C)C(=O)c1ccccc1F	TDP1 cell CPT inconclusive, DT40 TDP1 no CPT inconclusive (no result: TDP1 block)
COc1ccc(NS(=O)(=O)c2ccc(N3CCOCC3)c(NC(=O)c3ccccc3Cl)c2)cc1	DT40 TDP1 no CPT inconclusive
Cn1cccc([N+](=O)[O-])c1=O	none (no result: TDP1 block)
Cc1ccc(OCc2ccc(-c3nc(C#N)c(N4CCC(C)CC4)o3)o2)cc1	TDP1 cell CPT inconclusive, DT40 TDP1 no CPT 21µM
CCC(C)NC(=O)Cn1c(=O)n(-c2ccc(Cl)c(Cl)c2)c(=O)c2c(C)c(C(=O)N(CC)CC)sc21 (stereo not given)	DT40 TDP1 no CPT inconclusive
N/C(=C\c1ccccc1)c1ccncc1	DT40 TDP1 no CPT inconclusive (no result: TDP1 block)
COc1ccc(/C=C(/NC(=O)c2ccco2)C(=O)N2CCCCC2)cc1	ClpP mod 14µM
O=C1CCCC(O)=C1C=Nc1ccc(O)cc1	TDP1 cell CPT inconclusive, DT40 TDP1 no CPT 26µM
CN(CCOc1ccccc1)CC(=O)Nc1ccc(Br)cc1F	TDP1 cell CPT inconclusive, DT40 TDP1 no CPT 16µM (no result: ClpP mod, TDP1 block)
O=C(Nc1ccc(OCC(=O)N2CCOCC2)cc1)Nc1cccc(Cl)c1	ClpP mod 11µM
COc1cc(OC)cc(C2=Cc3ccccc3C(CC(=O)c3ccco3)N2c2ccc(-c3cncnc3)cc2)c1 (stereo not given)	TDP1 cell CPT 8.2µM, DT40 TDP1 no CPT inconclusive (no result: TDP1 block)
C=CC[C@@H](CC(=O)N[C@@H](CO)Cc1ccccc1)C(=O)N[C@H](C)COC(=O)[C@@H](CC=C)Cc1ccc(F)cc1	none
O=C(Cn1c(=O)oc2cc(S(=O)(=O)N3CCCCCC3)ccc21)Nc1cccc(C(F)(F)F)c1	TDP1 cell CPT 8.2µM, DT40 TDP1 no CPT 9.2µM
CN1CCN(S(=O)(=O)c2ccc(Sc3nnnn3-c3ccccc3)c([N+](=O)[O-])c2)CC1	TDP1 cell CPT 2.9µM, DT40 TDP1 no CPT 3.3µM
O=C(NCCN1CCCCC1)Nc1cccc(C(F)(F)F)c1	none
CCN(CC)CCC(c1ccc(N(C)C)cc1)c1c(OC)cc(OC)c2c(C)cc(=O)oc12 (stereo not given)	none (no result: ClpP mod, TDP1 cell CPT, DT40 TDP1 no CPT)
Cc1ccccc1CNC(=O)c1csc([C@H]2C[C@H](O)[C@@H](CO)O2)n1	none (no result: TDP1 block)
O=C(NCCO)C(=O)NCC1OCCCN1S(=O)(=O)c1cc(F)ccc1F (stereo not given)	none
CC(C)(C)C(=O)CSc1ccc(S(=O)(=O)N2CCN(Cc3ccccc3)CC2)cn1	TDP1 cell CPT inconclusive, DT40 TDP1 no CPT inconclusive
CC1(C)S[C@@H]2[C@H](NC(=O)COc3ccccc3)C(=O)N2[C@@H]1C(=O)OCc1cccc2cccnc12	none (no result: TDP1 block)
O=C1OC(c2ccc(F)cc2)=N/C1=C\c1ccc(Br)o1	TDP1 cell CPT inconclusive, DT40 TDP1 no CPT 13µM (no result: ClpP mod)
COc1ccc2c(c1)[nH]c1c(N3CCN(Cc4ccc5c(c4)OCO5)CC3)ncnc12	ClpP mod inconclusive, TDP1 cell CPT 2.3µM, DT40 TDP1 no CPT 1.6µM
CC(=O)Nc1ccc(-c2ccnc3c2CC(C)(C(=O)Nc2ccc4c(c2)OCO4)O3)cc1 (stereo not given)	TDP1 cell CPT 18.4µM, DT40 TDP1 no CPT inconclusive (no result: TDP1 block)
O=C(COC(=O)c1cccc(F)c1)Nc1ccc2c(c1)OCCO2	none
COc1ccc(S(=O)(=O)NCCc2csc3nc(-c4cccc(C)c4)nn23)cc1F	TDP1 cell CPT inconclusive, DT40 TDP1 no CPT 21µM
Cc1ccc(C)c(CC(=O)N2CCCC(c3cc(C(=O)Nc4ccccc4Cl)no3)C2)c1 (stereo not given)	TDP1 cell CPT inconclusive, DT40 TDP1 no CPT inconclusive (no result: TDP1 block)
CCN(CC)CCC=C(c1cccs1)c1cccs1	TDP1 cell CPT inconclusive, DT40 TDP1 no CPT 23µM (no result: TDP1 block)
COc1ccc(C)cc1S(=O)(=O)n1cnc2ccccc21	TDP1 cell CPT 13µM, DT40 TDP1 no CPT 15µM (no result: TDP1 block)
Cc1ccccc1Cc1c(C)nc2nc(SCC(=O)NCCCN3CCCCC3)nn2c1C	none (no result: ClpP mod)
O=c1c2c(nc3c(-c4ccc(Cl)cc4)c[nH]n13)CCCC2	ClpP mod 14µM, TDP1 cell CPT 3.5µM, DT40 TDP1 no CPT 4µM
Cc1onc(-c2ccccc2Cl)c1C(=O)N/N=C(\N)COc1ccc(Cl)cc1	TDP1 cell CPT 23µM, DT40 TDP1 no CPT 13µM
O=[N+]([O-])c1cc(-c2ccccc2)cc([N+](=O)[O-])c1O	TDP1 cell CPT inconclusive, DT40 TDP1 no CPT 18.4µM (no result: ClpP mod, TDP1 block)
Cc1ccccc1Cc1c(C)nc2nc(SCC(=O)N(C)c3ccccc3)nn2c1C	TDP1 cell CPT 23µM, DT40 TDP1 no CPT inconclusive
Cc1cccc(C=Nc2ccc3c(c2)oc2ccccc23)c1O	ClpP mod 32µM
COc1ccc(N2CC(C(=O)Nc3nc4ccc(S(C)(=O)=O)cc4s3)CC2=O)cc1 (stereo not given)	DT40 TDP1 no CPT inconclusive (no result: ClpP mod, TDP1 block)
CCN1CCc2c(sc(NC(=O)C3CCCCC3)c2C(=O)OC)C1	TDP1 cell CPT 25.9µM, DT40 TDP1 no CPT inconclusive (no result: TDP1 block)

Compound activity (PubChem)
